# Laboratory results reported in publication PMC11006913.
# Substitutions are numbered along the chain they refer to.
# Tests used:
# Test in all cases: PBM; 200 nM protein, PBS
# Conditions in all cases: dsDNA, one strand shown
# HOXB4 [1] = target: HOXB4 (Homo sapiens, UniProt P17483 148-234)
# VENTX [2] = target: T1, VENTX (Homo sapiens, UniProt O95231 78-163, R121Q)
# T1 sequence: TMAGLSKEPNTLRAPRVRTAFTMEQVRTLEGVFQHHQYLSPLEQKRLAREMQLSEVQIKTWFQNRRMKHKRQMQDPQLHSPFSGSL
# HOXA4 [3] = target: HOXA4 (Homo sapiens, UniProt Q00056 201-287, W262R)
# Chain of HOXA4 (Homo sapiens, UniProt Q00056 201-287, W262R) (Q00056 201-287 W262R): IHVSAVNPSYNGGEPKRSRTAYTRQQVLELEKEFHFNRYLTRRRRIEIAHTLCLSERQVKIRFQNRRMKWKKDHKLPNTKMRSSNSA
# ALX4 = ALX4 (Homo sapiens, UniProt Q9H161 200-286)
# Chain of ALX4 (Q9H161 200-286): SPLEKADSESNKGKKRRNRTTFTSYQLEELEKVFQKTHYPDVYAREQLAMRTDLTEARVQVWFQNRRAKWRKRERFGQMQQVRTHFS
# PRRX1 [4] = target: PRRX1 (Homo sapiens, UniProt P54821 80-166, F113S)
# Chain of PRRX1 (Homo sapiens, UniProt P54821 80-166, F113S) (P54821 80-166 F113S): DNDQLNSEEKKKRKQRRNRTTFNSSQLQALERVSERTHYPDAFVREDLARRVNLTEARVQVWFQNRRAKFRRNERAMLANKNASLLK
# VENTX [5] = target: T2, VENTX (Homo sapiens, UniProt O95231 78-163, Y115F)
# T2 sequence: T1 sequence with Y38F, Q44R
# HOXB6 [6] = target: HOXB6 (Homo sapiens, UniProt P17509 132-218, K202E)
# Chain of HOXB6 (Homo sapiens, UniProt P17509 132-218, K202E) (P17509 132-218 K202E): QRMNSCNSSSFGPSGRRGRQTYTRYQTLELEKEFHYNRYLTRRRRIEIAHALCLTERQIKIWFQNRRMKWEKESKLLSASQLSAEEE
# HOXA2 [7] = target: HOXA2 (Homo sapiens, UniProt O43364 129-215, R185T)
# Chain of HOXA2 (Homo sapiens, UniProt O43364 129-215, R185T) (O43364 129-215 R185T): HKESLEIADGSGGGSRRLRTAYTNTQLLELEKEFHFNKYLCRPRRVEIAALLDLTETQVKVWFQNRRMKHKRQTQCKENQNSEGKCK
# HOXA4 [8] = target: HOXA4 (Homo sapiens, UniProt Q00056 201-287, R217L)
# Chain of HOXA4 (Homo sapiens, UniProt Q00056 201-287, R217L) (Q00056 201-287 R217L): as the sequence (Q00056 201-287 W262R) above, with R17L, R62W counted along it
# HOXB4 [9] = target: HOXB4 (Homo sapiens, UniProt P17483 148-234, V174I)
# Chain of HOXB4 (Homo sapiens, UniProt P17483 148-234, V174I) (P17483 148-234 V174I): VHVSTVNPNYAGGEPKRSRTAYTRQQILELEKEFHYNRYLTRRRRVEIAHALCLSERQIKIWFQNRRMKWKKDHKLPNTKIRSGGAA
# PAX4 = target: T3, PAX4 (Homo sapiens, UniProt O43316 9-242, R200Q)
# T3 sequence: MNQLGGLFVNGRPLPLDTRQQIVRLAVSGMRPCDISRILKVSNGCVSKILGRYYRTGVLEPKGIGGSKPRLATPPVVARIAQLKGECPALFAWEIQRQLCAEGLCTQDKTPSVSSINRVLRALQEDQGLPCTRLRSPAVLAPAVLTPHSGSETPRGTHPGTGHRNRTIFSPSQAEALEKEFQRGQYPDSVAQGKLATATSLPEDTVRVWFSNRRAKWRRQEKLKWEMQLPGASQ
# HOXA2 [10] = target: HOXA2 (Homo sapiens, UniProt O43364 129-215, R185K)
# Chain of HOXA2 (Homo sapiens, UniProt O43364 129-215, R185K) (O43364 129-215 R185K): as the sequence (O43364 129-215 R185T) above, with T57K counted along it
# HOXA4 [11] = target: HOXA4 (Homo sapiens, UniProt Q00056 201-287)
# Chain of HOXA4 (Homo sapiens, UniProt Q00056 201-287) (Q00056 201-287): as the sequence (Q00056 201-287 W262R) above, with R62W counted along it
# MSX2 [12] = target: MSX2 (Homo sapiens, UniProt P35548 130-214)
# Chain of MSX2 (Homo sapiens, UniProt P35548 130-214) (P35548 130-214): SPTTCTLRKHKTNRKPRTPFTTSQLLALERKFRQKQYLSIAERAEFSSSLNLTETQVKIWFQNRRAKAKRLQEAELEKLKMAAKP
# MSX2 [13] = target: MSX2 (Homo sapiens, UniProt P35548 130-214, F161Y)
# Chain of MSX2 (Homo sapiens, UniProt P35548 130-214, F161Y) (P35548 130-214 F161Y): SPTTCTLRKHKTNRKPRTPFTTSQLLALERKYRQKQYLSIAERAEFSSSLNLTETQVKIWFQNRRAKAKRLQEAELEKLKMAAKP
# VAX1 [14] = target: VAX1 (Homo sapiens, UniProt Q5SQQ9 86-172, T142I)
# Chain of VAX1 (Homo sapiens, UniProt Q5SQQ9 86-172, T142I) (Q5SQQ9 86-172 T142I): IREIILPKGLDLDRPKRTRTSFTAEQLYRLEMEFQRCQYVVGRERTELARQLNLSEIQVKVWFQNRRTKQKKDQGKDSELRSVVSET
# HOXA4 [15] = target: HOXA4 (Homo sapiens, UniProt Q00056 201-287, W262F)
# Chain of HOXA4 (Homo sapiens, UniProt Q00056 201-287, W262F) (Q00056 201-287 W262F): as the sequence (Q00056 201-287 W262R) above, with R62F counted along it
# PRRX1 [16] = target: PRRX1 (Homo sapiens, UniProt P54821 80-166)
# Chain of PRRX1 (Homo sapiens, UniProt P54821 80-166) (P54821 80-166): as the sequence (P54821 80-166 F113S) above, with S34F counted along it
# VAX1 [17] = target: VAX1 (Homo sapiens, UniProt Q5SQQ9 86-172, K157R)
# Chain of VAX1 (Homo sapiens, UniProt Q5SQQ9 86-172, K157R) (Q5SQQ9 86-172 K157R): as the sequence (Q5SQQ9 86-172 T142I) above, with I57T, K72R counted along it
# HOXB6 [18] = target: HOXB6 (Homo sapiens, UniProt P17509 132-218)
# Chain of HOXB6 (Homo sapiens, UniProt P17509 132-218) (P17509 132-218): as the sequence (P17509 132-218 K202E) above, with E71K counted along it
# Chain of HOXB4 (Homo sapiens, UniProt P17483 148-234) (P17483 148-234): as the sequence (P17483 148-234 V174I) above, with I27V counted along it
Sequence,binding signal (HOXB4 [1]),binding signal (VENTX [2]),binding signal (HOXA4 [3]),binding signal (ALX4),binding signal (PRRX1 [4]),binding signal (VENTX [5]),binding signal (HOXB6 [6]),binding signal (HOXA2 [7]),binding signal (HOXA4 [8]),binding signal (HOXB4 [9]),binding signal (PAX4),binding signal (HOXA2 [10]),binding signal (HOXA4 [11]),binding signal (MSX2 [12]),binding signal (MSX2 [13]),binding signal (VAX1 [14]),binding signal (HOXA4 [15]),binding signal (PRRX1 [16]),binding signal (VAX1 [17]),binding signal (HOXB6 [18])
AATTAATT,"13.4 upbm affinity estimate (log intensity, higher = more binding, comparable within an allelic series)","12.1 upbm affinity estimate (log intensity, higher = more binding, comparable within an allelic series)","10.8 upbm affinity estimate (log intensity, higher = more binding, comparable within an allelic series)","14.7 upbm affinity estimate (log intensity, higher = more binding, comparable within an allelic series)","11.8 upbm affinity estimate (log intensity, higher = more binding, comparable within an allelic series)","11.8 upbm affinity estimate (log intensity, higher = more binding, comparable within an allelic series)","10.2 upbm affinity estimate (log intensity, higher = more binding, comparable within an allelic series)","13.4 upbm affinity estimate (log intensity, higher = more binding, comparable within an allelic series)","12.8 upbm affinity estimate (log intensity, higher = more binding, comparable within an allelic series)","14.1 upbm affinity estimate (log intensity, higher = more binding, comparable within an allelic series)","12.8 upbm affinity estimate (log intensity, higher = more binding, comparable within an allelic series)","13.5 upbm affinity estimate (log intensity, higher = more binding, comparable within an allelic series)","14 upbm affinity estimate (log intensity, higher = more binding, comparable within an allelic series)","14.1 upbm affinity estimate (log intensity, higher = more binding, comparable within an allelic series)","13.8 upbm affinity estimate (log intensity, higher = more binding, comparable within an allelic series)","13.2 upbm affinity estimate (log intensity, higher = more binding, comparable within an allelic series)","12.2 upbm affinity estimate (log intensity, higher = more binding, comparable within an allelic series)","13.6 upbm affinity estimate (log intensity, higher = more binding, comparable within an allelic series)","13.1 upbm affinity estimate (log intensity, higher = more binding, comparable within an allelic series)","12.4 upbm affinity estimate (log intensity, higher = more binding, comparable within an allelic series)"
ATTAATTG,"13.4 upbm affinity estimate (log intensity, higher = more binding, comparable within an allelic series)","12.2 upbm affinity estimate (log intensity, higher = more binding, comparable within an allelic series)","10.7 upbm affinity estimate (log intensity, higher = more binding, comparable within an allelic series)","14.2 upbm affinity estimate (log intensity, higher = more binding, comparable within an allelic series)","11.4 upbm affinity estimate (log intensity, higher = more binding, comparable within an allelic series)","11.9 upbm affinity estimate (log intensity, higher = more binding, comparable within an allelic series)","10.1 upbm affinity estimate (log intensity, higher = more binding, comparable within an allelic series)","13.3 upbm affinity estimate (log intensity, higher = more binding, comparable within an allelic series)","12.5 upbm affinity estimate (log intensity, higher = more binding, comparable within an allelic series)","14.2 upbm affinity estimate (log intensity, higher = more binding, comparable within an allelic series)","12.2 upbm affinity estimate (log intensity, higher = more binding, comparable within an allelic series)","13.5 upbm affinity estimate (log intensity, higher = more binding, comparable within an allelic series)","14 upbm affinity estimate (log intensity, higher = more binding, comparable within an allelic series)","14 upbm affinity estimate (log intensity, higher = more binding, comparable within an allelic series)","13.7 upbm affinity estimate (log intensity, higher = more binding, comparable within an allelic series)","12.9 upbm affinity estimate (log intensity, higher = more binding, comparable within an allelic series)","11.8 upbm affinity estimate (log intensity, higher = more binding, comparable within an allelic series)","13.4 upbm affinity estimate (log intensity, higher = more binding, comparable within an allelic series)","12.9 upbm affinity estimate (log intensity, higher = more binding, comparable within an allelic series)","12.3 upbm affinity estimate (log intensity, higher = more binding, comparable within an allelic series)"
CAATTAAA,–,"11.7 upbm affinity estimate (log intensity, higher = more binding, comparable within an allelic series)","10.5 upbm affinity estimate (log intensity, higher = more binding, comparable within an allelic series)","14 upbm affinity estimate (log intensity, higher = more binding, comparable within an allelic series)","11.2 upbm affinity estimate (log intensity, higher = more binding, comparable within an allelic series)","11.4 upbm affinity estimate (log intensity, higher = more binding, comparable within an allelic series)","10 upbm affinity estimate (log intensity, higher = more binding, comparable within an allelic series)","12.6 upbm affinity estimate (log intensity, higher = more binding, comparable within an allelic series)","12.1 upbm affinity estimate (log intensity, higher = more binding, comparable within an allelic series)",–,–,–,"13.6 upbm affinity estimate (log intensity, higher = more binding, comparable within an allelic series)","14 upbm affinity estimate (log intensity, higher = more binding, comparable within an allelic series)","13.7 upbm affinity estimate (log intensity, higher = more binding, comparable within an allelic series)","12.7 upbm affinity estimate (log intensity, higher = more binding, comparable within an allelic series)","11.3 upbm affinity estimate (log intensity, higher = more binding, comparable within an allelic series)","13.3 upbm affinity estimate (log intensity, higher = more binding, comparable within an allelic series)","12.8 upbm affinity estimate (log intensity, higher = more binding, comparable within an allelic series)","12.1 upbm affinity estimate (log intensity, higher = more binding, comparable within an allelic series)"
ATTAATAG,"13 upbm affinity estimate (log intensity, higher = more binding, comparable within an allelic series)","11.7 upbm affinity estimate (log intensity, higher = more binding, comparable within an allelic series)","10.6 upbm affinity estimate (log intensity, higher = more binding, comparable within an allelic series)",–,–,–,"10.1 upbm affinity estimate (log intensity, higher = more binding, comparable within an allelic series)",–,"12 upbm affinity estimate (log intensity, higher = more binding, comparable within an allelic series)","13.7 upbm affinity estimate (log intensity, higher = more binding, comparable within an allelic series)",–,–,"13.6 upbm affinity estimate (log intensity, higher = more binding, comparable within an allelic series)",–,–,"12.5 upbm affinity estimate (log intensity, higher = more binding, comparable within an allelic series)","11.3 upbm affinity estimate (log intensity, higher = more binding, comparable within an allelic series)",–,"12.4 upbm affinity estimate (log intensity, higher = more binding, comparable within an allelic series)","12 upbm affinity estimate (log intensity, higher = more binding, comparable within an allelic series)"
GTCAATTA,"13.3 upbm affinity estimate (log intensity, higher = more binding, comparable within an allelic series)","11.7 upbm affinity estimate (log intensity, higher = more binding, comparable within an allelic series)","10.5 upbm affinity estimate (log intensity, higher = more binding, comparable within an allelic series)","13.9 upbm affinity estimate (log intensity, higher = more binding, comparable within an allelic series)","11 upbm affinity estimate (log intensity, higher = more binding, comparable within an allelic series)",–,"9.73 upbm affinity estimate (log intensity, higher = more binding, comparable within an allelic series)","12.9 upbm affinity estimate (log intensity, higher = more binding, comparable within an allelic series)","12.1 upbm affinity estimate (log intensity, higher = more binding, comparable within an allelic series)","13.9 upbm affinity estimate (log intensity, higher = more binding, comparable within an allelic series)",–,"13.2 upbm affinity estimate (log intensity, higher = more binding, comparable within an allelic series)","13.8 upbm affinity estimate (log intensity, higher = more binding, comparable within an allelic series)","13.8 upbm affinity estimate (log intensity, higher = more binding, comparable within an allelic series)","13.4 upbm affinity estimate (log intensity, higher = more binding, comparable within an allelic series)","13.1 upbm affinity estimate (log intensity, higher = more binding, comparable within an allelic series)","11.3 upbm affinity estimate (log intensity, higher = more binding, comparable within an allelic series)","13.3 upbm affinity estimate (log intensity, higher = more binding, comparable within an allelic series)","13.2 upbm affinity estimate (log intensity, higher = more binding, comparable within an allelic series)","11.7 upbm affinity estimate (log intensity, higher = more binding, comparable within an allelic series)"
